# Measured values published in PubChem BioAssay (NCI).
# This is part of a sample that, as a whole, favours compounds with a hit. Of some 79,000 tested, about 15% had one in any assay. Values without a mark were called inactive. Calls of active or inactive are those of the source. No stated cut-off is given here; in the data, active means growth inhibition above about 70%; inactive means the rest.
# Assay: NCI Yeast Anticancer Drug Screen. Data for the sgs1 mgt1 strain (AID 161);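 further: 0% = growth of cultures given vehicle only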
# Conditions: S. cerevisiae sgs1 mgt1 strain, at 50.0 µM, hits give high values
# Summary of the method: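 Compounds are added to genetically altered yeast, and growth is compared with cultures given vehicle alone to give percent inhibition.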
row,Compound,growth inhibition [%]
1,C=C1CCN(c2ccccc2)C1=O,-5.15
2,Cc1ccc(OCC2OC(n3cnc4c(Cl)nc(Cl)nc43)CC2Oc2ccc(C)cc2)cc1 (centres undefined),23.1
3,O=c1c2ccccc2nc(-c2ccccc2)n1/N=C/c1ccccc1[N+](=O)[O-],26.8
4,CCC(C)C1(O)OC2CC3(C)OC(=CC3=O)/C(C)=C\C3OC(=O)C1(C)C32 (centres undefined),37.5
5,COc1ccc2c(c1)N(C(C)=O)CN1C(=O)CCC21 (centres undefined),-1.25
6,COc1ccc2nc(NC(=O)/C(C#N)=C/c3ccccc3)sc2c1,44.6
7,CC1=C(/C=C/C(C)=C/C=C/C(C)=C/C(=O)Nc2ccc(O)cc2)C(C)(C)CCC1,-2.3
8,COC(=O)c1nc(Br)cnc1N,2.1
9,COc1cc2c(cc1-c1coc3cc(O)ccc3c1=O)OCO2,-15.6
10,CC1CC2(OC2C)C(=O)OC2CCN(C)C/C=C(/COC(=O)C1(C)O)C2=O (centres undefined),20.9
11,O=C(/C=C/c1ccccc1)Nc1ccccc1,6.35
12,CC1=CC(=O)c2ccc(C)cc2C1=O,-6.9
13,O=C1C=CC=C/C1=C1\N=C(c2ccccc2OCC(=O)c2ccc(Br)cc2)SS1,12.8
14,CCOc1cc2c(cc1O)C=C[C@@H]1[C@@H]2CC[C@]2(C)[C@@H](O)CC[C@@H]12,53.8
15,Cc1ccc2c(sc(-c3ccc4c(c3)sc(-c3ccc5c(c3)sc(-c3ccc(N(C)C)cc3)[n+]5C)[n+]4C)[n+]2C)c1S(=O)(=O)O (tested in a mixture with another compound),46.4
16,COc1ccc(N=C(C)C(C)=Nc2ccc(OC)cc2)cc1,-15.1
17,COc1ccc2nc(N/N=C/c3ccc(C)s3)cc(C)c2c1,15.6
18,O=C1c2cccnc2-c2nccc3ccnc1c23,63
19,CNC(=S)/C(=N\Nc1nc[nH]c1C(N)=O)C(N)=S,38.5
20,COc1cc(N(CCC#N)CCC#N)ccc1/C(N=Nc1ccc(Cl)cc1)=N/NC(=O)c1cc(Br)ccc1O,-6.45
21,O=C(Nc1cccc(NC(=O)C(=O)C2CCC3=C(Sc4ccccc4N3)C2=O)n1)C(=O)C1CCC2=C(Sc3ccccc3N2)C1=O (centres undefined),3
22,COC(=O)C(=O)C(C(=O)C(=O)Nc1ccccc1C(C)=O)c1nc2ccc(C(=O)c3ccccc3)cc2[nH]c1=O (centres undefined),33.6
23,[O-]c1ccccc1/C=N/C(/N=C/c1ccccc1[O-])c1ccccc1O.[O-]c1ccccc1/C=N/C(/N=C/c1ccccc1[O-])c1ccccc1O.[Zr+4],-1.6
24,OCc1ccccn1,-4.65

# Assay: NCI Yeast Anticancer Drug Screen. Data for the cln2 rad14 strain (AID 165);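 further: 0% = growth equal to vehicle treated cultures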
# Conditions: S. cerevisiae cln2 rad14 strain, at 50.0 µM, hits give high values
# Summary of the method: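 Yeast strain cln2 rad14, bearing defects in cell cycle control and DNA repair, serves as the test system; values reflect growth inhibition compared with vehicle.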
row,Compound,growth inhibition
1,O=C1NC(N/N=C\c2ccccc2)=N/C1=C/c1ccc(Cl)cc1,17.8%
2,N#CC(=S)Nc1ccc(F)cc1,-17.8%
3,COc1c2c(c3c(c1OC)c(=O)c1ccccc1n3C)OCO2,8.5%
4,CCCCCCCCCC(O)CC(=O)c1c(O)cccc1O (centres undefined),86.2% (active)
5,O=c1c2ccccc2nc(-c2ccccc2)n1/N=C/c1ccccc1[N+](=O)[O-],8.35%
6,COc1cc2c(cc1-c1coc3cc(O)ccc3c1=O)OCO2,11.2%
7,CC1CC2(OC2C)C(=O)OC2CCN(C)C/C=C(/COC(=O)C1(C)O)C2=O (centres undefined),4.85%
8,O=C1c2cccnc2-c2nccc3ccnc1c23,45.6%
9,OCc1ccccn1,-0.25%

# Assay: NCI Yeast Anticancer Drug Screen. Data for the bub3 strain (AID 167)
# Conditions: S. cerevisiae bub3 mutant strain, at 50.0 µM, hits give high values
# Summary of the method: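 Readout: yeast growth inhibition, expressed relative to vehicle-only wells. The test organism is a mutant strain from a panel with lesions in DNA repair or checkpoint genes.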
row,Compound,growth inhibition [%]
1,Cc1nc(-[n+]2nc(-c3ccccc3)nn2-c2ccccc2)sc1C,-26.8
2,CC(=O)[C-](C(C)=O)c1ccccc1.CC(=O)[C-](C(C)=O)c1ccccc1.CC(=O)[C-](C(C)=O)c1ccccc1.[Cl-].[Zr+4],14.8
3,CC1(C)Oc2ccc3c(=O)cc(-c4ccc(F)cc4)oc3c2C1C(=O)O (centres undefined),8.1
4,C=C1C(=O)OC2/C=C(\CO)CC/C=C(\CO)CC(OC(=O)C(C)C)C12 (centres undefined),-7
5,COC(=O)c1cnn2c1n[n+]([O-])c1ccccc12,-37
6,Cc1ccc(OC2CC(n3cnc4ncnc(Cl)c43)OC2Oc2ccc(C)cc2)cc1 (centres undefined),13
7,c1ccc(-c2cccc3ccccc23)cc1,-11.2
8,O=C(O)c1cn(C2CC2)c2cc(N3CCNCC3)c(F)cc2c1=O,-19.5
9,Cn1cnc2c(=O)[nH]c(=O)[nH]c21,-34.8
10,O=S(=O)(O)c1cc(O)c2c(O)cc(S(=O)(=O)O)cc2c1,-8.1
11,CCOC(=O)C(=O)C(CCC(=O)c1ccc2ccccc2c1O)C(=O)OCC (centres undefined),0.5
12,CCOC(=O)COc1cc(-c2ccccc2)nc2cc(F)ccc12,-4.1
13,C=C1CCN(c2ccccc2)C1=O,-5.05
14,Cc1ccc(OCC2OC(n3cnc4c(Cl)nc(Cl)nc43)CC2Oc2ccc(C)cc2)cc1 (centres undefined),27.4
15,CCC(C)C1(O)OC2CC3(C)OC(=CC3=O)/C(C)=C\C3OC(=O)C1(C)C32 (centres undefined),-20.1
16,COc1ccc2c(c1)N(C(C)=O)CN1C(=O)CCC21 (centres undefined),6.85

row,Compound,growth inhibition [%]
1,COc1ccc2nc(NC(=O)/C(C#N)=C/c3ccccc3)sc2c1,-8.95
2,CC1=C(/C=C/C(C)=C/C=C/C(C)=C/C(=O)Nc2ccc(O)cc2)C(C)(C)CCC1,12.2
3,COC(=O)c1nc(Br)cnc1N,4
4,O=C(/C=C/c1ccccc1)Nc1ccccc1,7.05
5,CC1=CC(=O)c2ccc(C)cc2C1=O,-0.4
6,O=C1C=CC=C/C1=C1\N=C(c2ccccc2OCC(=O)c2ccc(Br)cc2)SS1,-0.75
7,CCOc1cc2c(cc1O)C=C[C@@H]1[C@@H]2CC[C@]2(C)[C@@H](O)CC[C@@H]12,18.7
8,Cc1ccc2c(sc(-c3ccc4c(c3)sc(-c3ccc5c(c3)sc(-c3ccc(N(C)C)cc3)[n+]5C)[n+]4C)[n+]2C)c1S(=O)(=O)O (tested in a mixture with another compound),35
9,COc1ccc(N=C(C)C(C)=Nc2ccc(OC)cc2)cc1,11.6
10,COc1ccc2nc(N/N=C/c3ccc(C)s3)cc(C)c2c1,0.7
11,CNC(=S)/C(=N\Nc1nc[nH]c1C(N)=O)C(N)=S,15.1
12,COc1cc(N(CCC#N)CCC#N)ccc1/C(N=Nc1ccc(Cl)cc1)=N/NC(=O)c1cc(Br)ccc1O,17.8
13,O=C(Nc1cccc(NC(=O)C(=O)C2CCC3=C(Sc4ccccc4N3)C2=O)n1)C(=O)C1CCC2=C(Sc3ccccc3N2)C1=O (centres undefined),29.9
14,COC(=O)C(=O)C(C(=O)C(=O)Nc1ccccc1C(C)=O)c1nc2ccc(C(=O)c3ccccc3)cc2[nH]c1=O (centres undefined),5.25
15,[O-]c1ccccc1/C=N/C(/N=C/c1ccccc1[O-])c1ccccc1O.[O-]c1ccccc1/C=N/C(/N=C/c1ccccc1[O-])c1ccccc1O.[Zr+4],14.2
